Laboratory results from PubChem BioAssay (Tox21).
“And” between values parts separate entries of the source, which are not always exact repeats. Identical values can stand only once. Inconclusive results are not listed. The source made the active and inactive calls. Unless noted, calls come from the whole dose curve; as a rule, active = well fitted curve in the direction sought with a large enough effect in the repeat runs; inconclusive = weak or mixed curves; inactive = no such curve, though single readings can be large; an effect the other way counts as inactive or inconclusive.

Legend:
[1] = qHTS assay for small molecules that induce genotoxicity in human embryonic kidney cells expressing luciferase-tagged ATAD5 (AID 651632); note: nearly all actives have a fitted effect of over 15% in size
Summary of the method: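 A rise in luciferase signal from ATAD5-tagged HEK293T cells marks genetic stress. Cells were exposed to compounds for 16 hr at 37C, 5% CO2, then luciferase was quantified after a 30 min room-temperature incubation with Amplite.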

[2] = qHTS assay for small molecule agonists of the p53 signaling pathway - cell viability (AID 651633; calls by dose curve; note: nearly all actives have a fitted effect of over 30% in size; note: potency is the fitted concentration of half-maximal effect)
Summary of the method: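 Viability counter-read: CellTiter-Glo luminescence (30 min, room temperature) in the same p53RE-bla plates. These plates had been exposed to compounds for 16 h at 37 C.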

[3] = qHTS assay for small molecules that induce genotoxicity in human embryonic kidney cells expressing luciferase-tagged ATAD5 - cell viability (AID 651634; calls by dose curve; note: nearly all actives have a fitted effect of over 25% in size; note: potency is the fitted concentration of half-maximal effect)
Summary of the method: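 Cytotoxicity counter-readout: after 15.5 hr compound treatment at 37C, live-cell protease activity in ATAD5-luciferase HEK293T cells measured by CellTiter-Fluor fluorescence, 30 min development at 37C.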

[4] = qHTS assay for small molecule disruptors of the mitochondrial membrane potential (AID 720635); note: potency is the fitted concentration of half-maximal effect
Summary of the method: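 Mitochondrial membrane potential tracked with Mito-MPS dye, red aggregates (ex 540/em 590 nm) against green monomers (ex 490/em 535 nm). Compound treatment 1 hr at 37C, dye 30 min in HepG2.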

[5] = qHTS assay to test for compound auto fluorescence at 535 nm (green) in HepG2 cells (AID 720675)
[6] = qHTS assay to test for compound auto fluorescence at 460 nm (blue) in HEK293 cells (AID 720678)
Summary of the method: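 Auto fluorescence in the blue band was quantified as triamterene equivalency. HEK293 cells were seeded at 2,000/well, dosed after a 4-5 hr attachment, and kept overnight at 37C before the 405/460 nm reading.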

[7] = qHTS assay to test for compound auto fluorescence at 590 nm (red) in HEK293 cells (AID 720679)
Summary of the method: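 Autofluorescence equivalency to Rose Bengal sodium, 540/590nm, in HEK293 cells exposed overnight to 23 nL compound per well.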

[8] = qHTS assay to test for compound auto fluorescence at 535 nm (green) in HEK293 cells (AID 720680)
[9] = qHTS assay to test for compound auto fluorescence at 460 nm (blue) in HEK293 cell free culture (AID 720681)
Summary of the method: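 Blue fluorescence (Ex 405/Em 460 nm, triamterene-equivalent) was read immediately after pin transfer of compound or DMSO into medium (DMEM, 10% FBS) without cells.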

[10] = qHTS assay to test for compound auto fluorescence at 535 nm (green) in HEK293 cell free culture (AID 720682)
Summary of the method: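 Intrinsic compound fluorescence is measured in culture medium containing 10% FBS, with excitation at 485 nm and detection at 535 nm, referenced to fluorescein.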

[11] = qHTS assay to test for compound auto fluorescence at 590 nm (red) in HEK293 cell free culture (AID 720683)
Summary of the method: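 Red-channel autofluorescence of compounds in culture medium (DMEM, 10% FBS), no cells, measured at 540/590 nm. Rose Bengal sodium is the reference fluorophore for equivalence.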

[12] = qHTS assay to test for compound auto fluorescence at 590 nm (red) in HepG2 cell free culture (AID 720684)
Summary of the method: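 Cell-free; medium MEM + 10% FBS; compound or DMSO added by pintool; read Ex 540/Em 590 nm; Rose Bengal sodium as red reference fluorophore.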

[13] = qHTS assay to test for compound auto fluorescence at 460 nm (blue) in HepG2 cell free culture (AID 720685)
Summary of the method: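 Cell-free plates of MEM plus 10% FBS received 23 nL compound or DMSO vehicle; blue-channel (405/460 nm) intensity scored against triamterene as reference fluorophore.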

[14] = qHTS assay to test for compound auto fluorescence at 460 nm (blue) in HepG2 cells (AID 720687)
Summary of the method: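 Blue-channel autofluorescence (Ex/Em 405/460 nm, triamterene-equivalent) was measured after 1 hr compound exposure at 37 C, 5% CO2. Cells were HepG2, plated overnight at 37 C in MEM plus 10% FBS.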

[15] = molecular target: Glucocorticoid receptor (Homo sapiens) (UniProt P04150); experiment: qHTS assay to identify small molecule agonists of the glucocorticoid receptor (GR) signaling pathway (AID 720691; active = well fitted activation curve with a large enough effect in the signal ratio in the repeat runs, not every such curve was filed as active; the % refers to the signal ratio)
Sequence of Glucocorticoid receptor (Homo sapiens) (P04150 whole entry, looked up): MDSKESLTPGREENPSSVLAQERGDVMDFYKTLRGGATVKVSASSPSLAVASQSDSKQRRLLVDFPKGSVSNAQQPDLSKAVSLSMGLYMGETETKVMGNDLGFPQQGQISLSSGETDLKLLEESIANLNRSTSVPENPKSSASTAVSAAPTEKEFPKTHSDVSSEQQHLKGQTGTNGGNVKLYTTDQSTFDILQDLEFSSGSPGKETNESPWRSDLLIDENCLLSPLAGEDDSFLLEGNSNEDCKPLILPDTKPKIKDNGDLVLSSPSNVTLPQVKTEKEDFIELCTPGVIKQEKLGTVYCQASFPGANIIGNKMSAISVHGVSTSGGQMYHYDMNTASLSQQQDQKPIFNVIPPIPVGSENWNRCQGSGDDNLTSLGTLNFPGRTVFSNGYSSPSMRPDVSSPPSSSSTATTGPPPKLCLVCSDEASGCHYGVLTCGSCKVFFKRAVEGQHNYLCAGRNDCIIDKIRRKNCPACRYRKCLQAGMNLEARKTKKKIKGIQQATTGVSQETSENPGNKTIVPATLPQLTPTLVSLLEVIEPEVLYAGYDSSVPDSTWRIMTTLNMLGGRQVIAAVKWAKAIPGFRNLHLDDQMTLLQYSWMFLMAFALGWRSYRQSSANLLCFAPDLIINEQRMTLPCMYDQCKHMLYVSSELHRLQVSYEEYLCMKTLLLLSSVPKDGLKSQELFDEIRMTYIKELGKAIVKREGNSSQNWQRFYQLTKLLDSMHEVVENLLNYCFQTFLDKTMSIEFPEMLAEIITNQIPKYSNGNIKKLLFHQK
Summary of the method: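 Agonist-mode qHTS in HeLa cells stably expressing a glucocorticoid-response-element beta-lactamase reporter. Fluorescence intensity read with FRET substrate (2 h, room temperature) after 18 h compound treatment at 37 C.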

[16] = qHTS assay to test for compound auto fluorescence at 590 nm (red) in HepG2 cells (AID 720674)
Summary of the method: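 We screened compounds on adherent HepG2 cells, incubating them for an hour at 37 C in 5% CO2 before reading emission at 590 nm under 540 nm excitation; values reflect equivalence to Rose Bengal sodium fluorescence.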

[17] = qHTS assay to test for compound auto fluorescence at 535 nm (green) in HepG2 cell free culture (AID 720686)
[18] = qHTS assay for small molecule disruptors of the mitochondrial membrane potential - cell viability (AID 720634; calls by dose curve; note: nearly all actives have a fitted effect of over 20% in size; note: potency is the fitted concentration of half-maximal effect)
Summary of the method: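 Cytotoxicity was quantified from ATP content by CellTiter-Glo luminescence in the same wells as the MMP dye read-out. HepG2 (2,000 cells/well) were plated overnight and exposed to compounds for 1 hr at 37 C.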

[19] = molecular target: Glucocorticoid receptor (Homo sapiens) (UniProt P04150); experiment: qHTS assay to identify small molecule antagonists of the glucocorticoid receptor (GR) signaling pathway (AID 720692; active = well fitted inhibition curve with a large enough effect in the signal ratio in the repeat runs, not every such curve was filed as active; the % refers to the signal ratio; note: potency is the fitted concentration of half-maximal effect)
Summary of the method: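 Inhibition of dexamethasone-driven (5 nM final) beta-lactamase expression was measured in GRE-reporter HeLa cells over 18 h at 37C. Fluorescence was read after 2 h with the B/G FRET substrate at room temperature.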

Measured: Potency

CC(=O)c1cc(C(C)(C)C)cc2c1CCC2(C)C
active: [2] 54.5 µM | [4] 30.6 µM
not listed: [16] | [17] | [18] | [19]
inactive: all other assays above

CC(C)(O)c1cnn2c(-c3ccc(F)c(-c4c(F)cccc4C#N)c3)cnc2n1
not listed: [4] | [12] | [15] | [18] | [19]
inactive: all other assays above

ClCc1ccc(Cl)cc1Cl
not listed: [3] | [4]
inactive: all other assays above

CC(C)CC(C)Nc1ccc(Nc2ccccc2)cc1 (stereo not given)
active: [2] 53.5 µM | [18] 23.9 µM
not listed: [3] | [4] | [15] | [19]
inactive: all other assays above

Fc1cccc(Cl)c1CCl
not listed: [2] | [4] | [19]
inactive: all other assays above

CCCCCCCCCCCCCCC(Br)C(=O)O (stereo not given)
active: [2] 54.5 µM
not listed: [3] | [4] | [15] | [16] | [17] | [19]
inactive: all other assays above

C[C@]12Cc3nonc3C[C@@H]1CC[C@@H]1[C@@H]2CC[C@@]2(C)[C@H]1CC[C@]2(C)O
active: [2] 29.8 µM | [19] 7.56 µM
not listed: [3] | [4] | [15] | [18]
inactive: all other assays above

COc1ccc(N)cc1N
active: [2] 22.4 µM and 33 µM | [18] 63.1 µM and 29.4 µM | [4] 1.78 µM and 4.15 µM
not listed: [3] | [19]
inactive: all other assays above

CC1(C)CN=C(NN=C(/C=C/c2ccc(C(F)(F)F)cc2)/C=C/c2ccc(C(F)(F)F)cc2)NC1
active: [2] 27.3 µM | [3] 48.6 µM
not listed: [4] | [10] | [15] | [18] | [19]
inactive: all other assays above

CCCCCCCCCCCCCCCC[N+](C)(C)C
active: [4] 13.3 µM and 10.5 µM and 27.3 µM
not listed: [2] | [15] | [19]
inactive: all other assays above

CC(C)C1CCC(Cc2ccc(Cl)cc2)C1(O)Cn1cncn1 (stereo not given)
active: [3] 53.9 µM | [4] 15.2 µM
not listed: [2] | [15] | [18] | [19]
inactive: all other assays above

CCc1nn(C)c(C(=O)NCc2ccc(C(C)(C)C)cc2)c1Cl
active: [18] 12.2 µM | [4] 15.4 µM
not listed: [2] | [15] | [19]
inactive: all other assays above

Oc1c(Cl)c(Cl)cc(Cl)c1Cl
active: [4] 5.3 µM
not listed: [3] | [15] | [19]
inactive: all other assays above

CC(C)(C)C(O)/C(=C\c1ccc(Cl)cc1Cl)n1cncn1 (stereo not given)
active: [4] 10.4 µM | [19] 59.3 µM
not listed: [3] | [10] | [18]
inactive: all other assays above
